These results are taken from PubChem BioAssay.

Calls of active or inactive are those of the source.

In one assay the target is Albumin (Bos taurus) (UniProt P02769). Description: bovine serum albumin binders on microarray, profiling panel, artefact control for SMM control protein annotation, biochemical, small-molecule microarray, Alexa647 label, 635/667 nm fluorescence (AID 1118).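 Also: score merges 667 nm emission intensity and signal-to-noise per printed compound spot.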 The note with it: BSA-A647 binding, fluorescence 635 nm, higher = more signal.
Albumin (Bos taurus), sequence (P02769 whole entry, looked up): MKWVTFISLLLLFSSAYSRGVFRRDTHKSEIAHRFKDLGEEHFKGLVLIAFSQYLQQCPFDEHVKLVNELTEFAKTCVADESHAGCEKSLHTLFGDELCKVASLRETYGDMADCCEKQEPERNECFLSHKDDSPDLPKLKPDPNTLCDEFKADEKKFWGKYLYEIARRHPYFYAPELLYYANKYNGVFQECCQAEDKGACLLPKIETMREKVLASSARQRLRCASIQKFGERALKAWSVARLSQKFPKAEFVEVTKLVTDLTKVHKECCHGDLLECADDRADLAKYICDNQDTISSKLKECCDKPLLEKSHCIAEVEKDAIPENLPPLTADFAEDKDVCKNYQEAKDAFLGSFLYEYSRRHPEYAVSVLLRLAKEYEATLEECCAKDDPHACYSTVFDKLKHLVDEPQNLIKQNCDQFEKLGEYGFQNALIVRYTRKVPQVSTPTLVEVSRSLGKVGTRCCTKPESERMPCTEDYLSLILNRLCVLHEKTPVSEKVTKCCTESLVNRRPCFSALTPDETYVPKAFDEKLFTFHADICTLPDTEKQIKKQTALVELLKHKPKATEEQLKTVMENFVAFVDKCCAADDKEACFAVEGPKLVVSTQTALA
A short description of assay [1]: small-molecule microarray binders of probe aXIP, primary screen, biochemical, NeuroSMM set, 635/667 nm fluorescence (AID 1119).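 Also: probe is the protein aXip251-270 applied at 1 µg/mL to compound-printed slides; binding of probe to printed compounds measured as 667 nm fluorescence plus signal to noise.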 The note with it: higher = more signal, called active from +8 up or from −8 down.
Assay [2] in a line: small-molecule binders of probe aNOTCH3, primary screen, biochemical, small-molecule microarray, 635/667 nm fluorescence (AID 1120).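 Also: probe is a biotin-tagged antibody raised against NOTCH3 rather than NOTCH3 protein; score merges spot fluorescence near 667 nm with spot signal to noise.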 The conditions noted are these: higher = more signal.
Assay [3] is described as follows: small-molecule binders of probe aNOTCH2, primary screen, biochemical, small-molecule microarray, 635/667 nm fluorescence (AID 1121).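 Also: score merges feature fluorescence read at 667 nm with its signal to noise.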 The note with it: higher = more signal.
The target in assay [4] is Carbonic anhydrase 2 (Homo sapiens) (UniProt P00918). Description: CAII small-molecule binders, profiling panel, biochemical, small-molecule microarray, Alexa647-labelled CAII (AID 1122). The note with it: CAII-A647 binding fluorescence, higher = more signal.
A short description of assay [5]: COS7 lysate on small-molecule microarray, probe aHis, 635 nm (AID 1123).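 Also: z-score combines 667nm fluorescence intensity with signal-to-noise per printed compound spot.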 The note with it: COS7 cell lysate, fluorescence, higher = more signal.
A short description of assay [6]: compound binding in COS7 lysate, probe aLAP1, primary screen, cell lysate, small-molecule microarray (AID 1124).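 Also: lysate comes from COS7 cells expressing LAP1 and is applied at 0.3 µg/mL; score merges spot fluorescence near 667 nm with signal-to-noise over triplicate slides.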 The conditions noted are these: probe aLAP1, fluorescence, higher = more signal.
A further assay deals with Sam68 (KHDRBS1). Nature of the assay: Sam68 small-molecule binders, primary screen, biochemical, small-molecule microarray, 635 nm fluorescence (AID 1125).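 Also: score merges 667 nm channel intensity with signal to noise over triplicate slides.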 The conditions noted are these: small-molecule microarray binding, higher = more signal.
In assay [7] the test system is Chordin-like protein 2 (CHRDL2). Description: CHRDL2 small-molecule binders, primary screen, biochemical, small-molecule microarray, 635 nm fluorescence (AID 1126).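 Also: printed compound slides probed with Chrdl2 protein at 4 µg/mL for 1 h at 4 C; score merges 667 nm emission intensity with signal to noise over three replicate slides.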 The note with it: small-molecule microarray binding, fluorescence 635 nm; higher = more signal.
The target in assay [8] is Concanavalin-A (Canavalia ensiformis) (UniProt P02866). Description: ConA small-molecule binders, primary screen, artefact control for SMM control protein annotation, biochemical, small-molecule microarray, Alexa647 label, 635 nm (AID 1127).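 Also: z combines 667 nm emission intensity with signal-to-noise across three replicate slides.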 The note with it: ConA-A647 binding fluorescence, higher = more signal.
Concanavalin-A (Canavalia ensiformis), sequence (P02866 whole entry, looked up): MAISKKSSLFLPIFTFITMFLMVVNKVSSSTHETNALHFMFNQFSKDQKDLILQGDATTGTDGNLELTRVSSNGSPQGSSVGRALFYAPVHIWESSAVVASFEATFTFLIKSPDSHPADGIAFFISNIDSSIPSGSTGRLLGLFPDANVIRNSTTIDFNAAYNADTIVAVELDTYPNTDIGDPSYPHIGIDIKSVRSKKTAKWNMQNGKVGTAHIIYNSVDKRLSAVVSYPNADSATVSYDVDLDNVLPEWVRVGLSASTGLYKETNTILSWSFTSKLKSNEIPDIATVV
Assay [9] is described as follows: anti-His antibody binders, primary screen, artefact control for SMM control protein annotation, biochemical, small-molecule microarray, 635 nm fluorescence (AID 1128).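 Also: score merges feature fluorescence with signal-to-noise for each printed compound spot.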 The conditions noted are these: anti-His Alexa647 antibody binding, higher = more signal.
The test system of assay [10] is Human papillomavirus type 1a E7 protein (residues 1-88). Description: HPV1a E7 small-molecule binders, primary screen, biochemical, small-molecule microarray, residues 1-88, 635 nm (AID 1129). The conditions noted are these: small-molecule microarray binding, fluorescence 635 nm; higher = more signal.
The target of assay [11] is Focal adhesion kinase 1 (Homo sapiens) (UniProt Q05397). Description: small-molecule microarray binders of FAK, primary screen, biochemical, 635/667 nm fluorescence, BSA, DTT (AID 1130).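 Also: composite of spot emission at 667 nm and signal to noise over triplicate slides.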 The conditions noted are these: PTK2 binding, 635 nm fluorescence, higher = more signal.
Focal adhesion kinase 1 (Homo sapiens), sequence (Q05397 whole entry, looked up): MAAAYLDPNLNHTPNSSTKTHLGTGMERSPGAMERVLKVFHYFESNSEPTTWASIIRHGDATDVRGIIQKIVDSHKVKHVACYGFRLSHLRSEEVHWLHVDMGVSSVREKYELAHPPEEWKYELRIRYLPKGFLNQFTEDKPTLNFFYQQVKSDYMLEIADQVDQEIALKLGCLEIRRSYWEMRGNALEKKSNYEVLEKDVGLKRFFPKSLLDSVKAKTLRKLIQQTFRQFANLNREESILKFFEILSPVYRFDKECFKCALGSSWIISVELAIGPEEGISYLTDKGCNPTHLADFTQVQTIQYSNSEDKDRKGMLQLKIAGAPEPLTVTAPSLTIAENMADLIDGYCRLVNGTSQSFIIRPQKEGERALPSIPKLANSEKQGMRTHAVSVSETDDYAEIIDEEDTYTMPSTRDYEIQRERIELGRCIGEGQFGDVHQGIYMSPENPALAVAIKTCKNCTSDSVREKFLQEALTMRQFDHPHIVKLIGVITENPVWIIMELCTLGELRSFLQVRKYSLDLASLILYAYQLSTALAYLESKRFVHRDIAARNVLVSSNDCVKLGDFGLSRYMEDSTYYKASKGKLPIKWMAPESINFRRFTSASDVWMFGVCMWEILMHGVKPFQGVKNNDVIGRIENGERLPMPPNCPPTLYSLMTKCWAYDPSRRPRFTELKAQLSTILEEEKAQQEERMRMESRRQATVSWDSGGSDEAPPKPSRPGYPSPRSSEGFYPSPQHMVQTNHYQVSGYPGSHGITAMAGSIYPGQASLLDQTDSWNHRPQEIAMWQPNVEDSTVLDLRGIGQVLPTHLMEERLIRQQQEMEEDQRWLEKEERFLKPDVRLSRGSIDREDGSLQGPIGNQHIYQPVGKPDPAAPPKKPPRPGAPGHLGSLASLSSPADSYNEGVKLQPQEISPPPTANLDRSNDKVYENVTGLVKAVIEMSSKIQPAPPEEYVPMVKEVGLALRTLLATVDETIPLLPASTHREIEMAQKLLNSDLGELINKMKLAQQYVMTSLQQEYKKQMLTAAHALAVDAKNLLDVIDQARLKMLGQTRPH
In assay [12] the test system is Fibrinogen (Alexa647-labelled). Nature of the assay: fibrinogen binders on compound microarrays, profiling panel, artefact control for SMM control-protein annotation, biochemical, small-molecule microarray, 635/667 nm fluorescence (AID 1131).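 Also: z-score merges 667 nm fluorescence with per-spot signal-to-noise over triplicate slides.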 The conditions noted are these: fibrinogen-A647 binding fluorescence, higher = more signal.
The target of assay [13] is Follistatin (Homo sapiens) (UniProt P19883). Nature of the assay: follistatin binders on small-molecule microarrays, primary screen, biochemical, small-molecule microarray, 635/667 nm fluorescence (AID 1132). The note with it: FST binding, 635 nm fluorescence, higher = more signal.
Follistatin (Homo sapiens), sequence (P19883 whole entry, looked up): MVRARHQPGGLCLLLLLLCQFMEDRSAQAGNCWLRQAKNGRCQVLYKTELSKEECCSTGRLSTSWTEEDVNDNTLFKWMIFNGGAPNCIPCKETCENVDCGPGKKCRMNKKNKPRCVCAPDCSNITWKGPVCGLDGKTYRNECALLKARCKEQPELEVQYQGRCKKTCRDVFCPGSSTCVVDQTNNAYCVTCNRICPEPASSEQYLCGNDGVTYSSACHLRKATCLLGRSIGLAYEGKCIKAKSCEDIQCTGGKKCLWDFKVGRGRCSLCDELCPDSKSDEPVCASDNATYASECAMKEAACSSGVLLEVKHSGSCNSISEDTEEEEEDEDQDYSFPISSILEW
Assay [14] addresses Fibroblast growth factor 2 (Homo sapiens) (UniProt P09038). Description: FGF2 binders on small-molecule microarrays, primary screen, biochemical, small-molecule microarray, 635/667 nm fluorescence (AID 1133). The conditions noted are these: small-molecule microarray binding, FGF2, fluorescence 635/667; higher = more signal.
Assay [15] can be described thus: mitochondrial membrane potential change in A549 cells, profiling panel, cell-based, JC-1 fluorescence, basal, 24 h, 100 nL (AID 1138).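 Also: A549 lung adenocarcinoma cells under basal conditions with no added stimulus; test concentration not given here.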 The note with it: higher = more signal.
Another assay has as its system Lefty1. Description: Lefty1 binders on small-molecule microarrays, primary screen, biochemical, small-molecule microarray, 635/667 nm fluorescence (AID 1139). The conditions noted are these: small-molecule microarray binding, fluorescence 635/667; higher = more signal.
In assay [16] the test system is wheat germ agglutinin (Triticum aestivum), Alexa647-labelled. Nature of the assay: wheat germ agglutinin binders on compound microarrays, profiling panel, artefact control for SMM control-protein annotation, biochemical, small-molecule microarray, 635/667 nm fluorescence (AID 1140).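 Also: score merges 667 nm feature emission with signal to noise over triplicate slides.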 The note with it: WGA-A647 binding, 635 nm fluorescence, higher = more signal.
Assay [17] concerns the target Luciferin 4-monooxygenase (Photinus pyralis) (UniProt P08659). Description: firefly luciferase enzyme inhibitors, primary screen, biochemical, luminescence, purified enzyme, 2006 set (AID 1141).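 Also: cell-free assay with purified firefly luciferase at 100 ng per well in PBS; test concentration not given here.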 The conditions noted are these: SteadyGlo luminescence, 30 min, higher = more signal, called active from +8 up or from −8 down.

Luciferin 4-monooxygenase (Photinus pyralis), sequence (P08659 whole entry, looked up): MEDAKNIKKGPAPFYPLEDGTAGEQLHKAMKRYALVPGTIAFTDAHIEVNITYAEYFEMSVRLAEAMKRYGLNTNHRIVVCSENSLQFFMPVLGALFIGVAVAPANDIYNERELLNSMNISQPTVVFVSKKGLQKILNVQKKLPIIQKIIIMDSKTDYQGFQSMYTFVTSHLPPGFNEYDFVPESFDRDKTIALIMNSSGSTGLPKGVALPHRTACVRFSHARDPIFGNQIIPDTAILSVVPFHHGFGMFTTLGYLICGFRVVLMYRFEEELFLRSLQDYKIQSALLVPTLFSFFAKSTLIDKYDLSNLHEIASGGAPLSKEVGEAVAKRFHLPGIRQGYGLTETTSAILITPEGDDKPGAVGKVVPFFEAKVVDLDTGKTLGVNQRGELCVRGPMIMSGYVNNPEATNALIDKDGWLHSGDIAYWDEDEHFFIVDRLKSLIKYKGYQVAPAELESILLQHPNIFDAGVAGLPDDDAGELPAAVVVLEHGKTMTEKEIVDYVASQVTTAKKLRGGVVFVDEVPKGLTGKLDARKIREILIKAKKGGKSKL
Fibroblast growth factor 2 (Homo sapiens), sequence (P09038 whole entry, looked up): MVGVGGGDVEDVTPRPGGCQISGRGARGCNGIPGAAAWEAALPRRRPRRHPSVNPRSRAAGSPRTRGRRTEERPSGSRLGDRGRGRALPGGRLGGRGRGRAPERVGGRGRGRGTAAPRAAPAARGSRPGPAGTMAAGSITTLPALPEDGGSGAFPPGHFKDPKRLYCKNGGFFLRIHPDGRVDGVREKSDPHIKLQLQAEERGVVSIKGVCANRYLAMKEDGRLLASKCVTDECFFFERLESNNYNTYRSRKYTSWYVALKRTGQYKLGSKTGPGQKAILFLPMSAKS

Consider `C[N+](C)(C)CCCCCCNC(=O)[C@@H]1C[C@@H]2C(=O)N3CCC[C@H]3C(=O)N2[C@@H]1c1cccc(OCCO)c1`, for which the composite z-score in the assay with Albumin (Bos taurus) was -0.45; in [2], -0.182; in [3], -0.205; in assay [4], 0.581; in assay [5], 1.56; in assay [6] it was 0.338. Further, the composite z-score in the assay with Sam68 (KHDRBS1) is 0.927; in assay [7], 0.954; in assay [8], 0.743; in assay [9] it was 1.06; in assay [10], 0.049; in [11], 0.622. Further, the composite z-score in [12] is -1.47; in [13], 1.27; in assay [14], 0.941; in the assay on Lefty1, 0.915; in [16], -0.122. For the same compound, in assay [1], the composite Z-score was 0.372 (inactive). The z-score was -0.518 in assay [15] and 0.688 (inactive) in [17].
Consider `CO[C@H]1O[C@H](CO)[C@@H](OC(=O)Nc2ccc3c(c2)OCO3)[C@H](OC(=O)Nc2ccccc2-c2ccccc2)[C@@H]1OC(=O)Nc1ccccc1-c1ccccc1`, for which the composite z-score with Albumin (Bos taurus) was 0.929; in [2], 0.276; in assay [3], 0.186; in assay [4], 0.543; in assay [5], 2.08; in [6], 0.429. The composite z-score was 1.28 in the assay on Sam68 (KHDRBS1); -0.116 in [7]; 1.17 in [8]; 1.84 in assay [9]; 1.18 in assay [10]; 0.195 in assay [11]. The composite z-score in [12] is 0.987; in assay [13] it was 1.14; in assay [14], 1.68; in the assay with Lefty1, 0.186; in assay [16], 1. Further, the composite Z-score in assay [1] was 0.558 (inactive). Also, the z-score in assay [15] is -0.604; in assay [17], -0.485 (inactive).
For `CCOC(=O)CCN1C(=O)[C@H]2[C@H]3[C@H](O)C=CC(=O)[C@@H]3CC[C@H]2C1=O`, the composite z-score in the assay with Albumin (Bos taurus) was -0.186; in assay [2], -0.0449; in [3], -0.0686; in assay [4], -0.078; in assay [5], 0.107; in assay [6], -0.225. Moreover, the composite z-score with Sam68 (KHDRBS1) stood at 0.323; in [7], 0.34; in assay [8] it was 0.412; in assay [9] it was 0.147; in assay [10], 0.621; in [11] it was 0.122. For the same compound, the composite z-score in [12] turned out to be 0.11; in assay [13], 0.488; in assay [14], 0.49; in the assay with Lefty1 it was 0.345; in [16], 0.307. The composite Z-score in [1] is 0.422 (inactive). Further, the z-score was 0.0322 in assay [15] and -0.371 (inactive) in assay [17].
Take `Cc1ccc(F)cc1S(=O)(=O)N[C@@H]1CCN(Cc2ccc(CC(C)C)cc2)C1`: the composite z-score is 0.118 with Albumin (Bos taurus); -0.249 in assay [2]; -0.208 in [3]; 0.013 in assay [4]; 0.193 in [5]; 0.172 in assay [6]. Further, the composite z-score is 0.499 in the assay on Sam68 (KHDRBS1); 0.266 in assay [7]; -1.47 in assay [8]; -0.016 in assay [9]; -0.381 in assay [10]; 0.132 in [11]. Also, the composite z-score was 0.129 in [12]; 0.111 in [13]; -0.367 in [14]; 0.163 in the assay on Lefty1; 0.0831 in assay [16]. Besides, in assay [1], the composite Z-score was -0.316 (inactive). Also, the results for the z-score in assay [15] and in assay [17] were -0.391 and 0.886 (inactive), respectively.
Regarding `O=C1[C@H]2[C@H]3[C@H](O)[C@H](O)CC(=NOCc4ccccc4)[C@H]3CC[C@H]2C(=O)N1c1cccc(Oc2ccccc2)c1`, the composite z-score in the assay with Albumin (Bos taurus) is 0.442; in [2], 0.0793; in assay [3], -0.161; in assay [4], 0.144; in assay [5] it was 1.14; in assay [6], 0.229. Further, the composite z-score in the assay with Sam68 (KHDRBS1) is 1.05; in assay [7], -0.0086; in assay [8], 0.707; in assay [9], 0.623; in assay [10], 1.09; in assay [11] it was 0.333. In addition, the composite z-score in assay [12] was 0.796; in assay [13] it was 0.663; in assay [14], 1.23; in the assay with Lefty1, 0.772; in assay [16], 0.623. Also, the composite Z-score in assay [1] was -0.171 (inactive). For the same compound, the z-score was 0.12 in assay [15] and 0.549 (inactive) in assay [17].
For the compound `CCc1cc2c(nc1CC)CCN(CCC(C)=NOC[C@@H](O)COCc1ccco1)C2`, the composite z-score in the assay with Albumin (Bos taurus) is -0.576; in assay [2], 1.03; in assay [3], 0.31; in [4], 0.193; in assay [5], -0.988; in [6], 0.377. Also, the composite z-score with Sam68 (KHDRBS1) is 0.226; in [7], 1.57; in [8], 0.212; in assay [9], 1.31; in assay [10] it was -0.952; in assay [11], -0.439. The composite z-score in [12] is -0.19; in assay [13] it was 1.47; in assay [14], 1.53; with Lefty1, 1.53; in assay [16], 0.182. Besides, the composite Z-score in assay [1] is -0.206 (inactive). Besides, the z-score in assay [15] is 1.69; in assay [17], -0.85 (inactive).
